Experimental data: PubChem BioAssay AID2284201 (EPA ToxCast)
Active and inactive are the calls of the source. Rule for the calls: active = hit-call score of the fitted dose curve at least 0.9, where 1 is the maximum; inactive = score below 0.9.

target: SLC6A2 (gene 6530) (UniProt P23975); assay: ERF_FR_TR_hSLC6A2: Eurofins (ERF) Radioligand Transport Binding LeadHunter Assay for human Norepinephrine NET Antagonism, conducted at France lab site
Description: ERF_FR_TR_hSLC6A2 is a biochemical, single-readout assay that uses extracted gene-proteins in a cell-free assay. Measurements were taken 2 hour after chemical dosing in a 96-well plate. See NET Human Norepinephrine Transporter Binding (Antagonist Radioligand) Assay, Cerep.ERF_FR_TR_hSLC6A2 is an assay component calculated from the ERF_FR_TR_hSLC6A2 assay. It is designed to measure radioligand binding using a type of binding reporter as detected by scintillation counting with radiometry technology.Data from the assay component ERF_FR_TR_hSLC6A2 was analyzed at the assay endpoint, ERF_FR_TR_hSLC6A2, in the positive analysis fitting direction relative to DMSO as the negative control and baseline of activity. Using a type of binding reporter, loss-of-signal activity can be used to understand changes in enzymatic activity as they relate to gene SLC6A2. To generalize the intended target to other relatable targets, this assay endpoint is annotated to the transporter intended target family, where the subfamily is SLC6 / Monoamine.
Human cells are incubated for 120 minutes at 4C with [3H]nisoxetine (1 nM) ligand and protriptyline as control inhibitor. Test Sample Requirements: Minimum for 1) Screen: 60 ul of 10 mM stock -OR- 1 mg (pre-weighed) for 10 uM final testing. 2) Dose Response: 90 ul of 10 mM stock -OR- 1 mg (pre-weighed) for a top concentration at 10 uM.

Sequence of SLC6A2 (gene 6530) (P23975 whole entry, looked up): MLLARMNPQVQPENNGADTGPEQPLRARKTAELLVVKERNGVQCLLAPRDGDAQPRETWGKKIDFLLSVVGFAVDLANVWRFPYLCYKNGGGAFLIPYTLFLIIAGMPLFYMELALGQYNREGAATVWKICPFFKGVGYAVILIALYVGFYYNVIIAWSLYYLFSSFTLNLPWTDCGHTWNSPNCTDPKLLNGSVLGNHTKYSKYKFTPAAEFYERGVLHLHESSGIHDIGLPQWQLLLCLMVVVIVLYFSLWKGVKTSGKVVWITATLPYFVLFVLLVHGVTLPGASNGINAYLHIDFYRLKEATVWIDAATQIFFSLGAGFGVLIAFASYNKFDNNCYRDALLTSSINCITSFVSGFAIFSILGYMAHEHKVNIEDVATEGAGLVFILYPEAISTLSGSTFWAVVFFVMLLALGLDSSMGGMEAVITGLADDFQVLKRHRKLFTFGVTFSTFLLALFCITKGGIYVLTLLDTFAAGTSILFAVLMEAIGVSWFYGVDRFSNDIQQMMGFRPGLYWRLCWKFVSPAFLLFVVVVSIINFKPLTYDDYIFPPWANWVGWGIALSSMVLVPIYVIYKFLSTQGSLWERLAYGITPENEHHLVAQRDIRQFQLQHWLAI

SMILES | outcome | AC50
COc1cc(CCC(=O)CC(=O)CCc2ccc(O)c(OC)c2)ccc1O | inactive | –
O=C(/C=C/c1ccc(O)cc1)CC(=O)/C=C/c1ccc(O)cc1 | – | 2120 nM (active)
CCCCC[C@H](O)CC(=O)CCc1ccc(O)c(OC)c1 | inactive | –
COc1cc(/C=C/C(=O)CC(=O)/C=C/c2ccc(O)c(OC)c2)ccc1O | – | 2630 nM (active)
